# ± gives the standard deviation of the averaged measurements.
# Experiments:
# Assay in all cases: promoter activity interaction Z-score (Lux/OD deviation from empty-vector control); higher = stronger promoter induction by the compound
# [1] = system: E. coli BW25113 acrABp lux reporter
# Method in brief: (§1)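 Every compound was given at four 1:2 dilutions, in biological duplicates, to E. coli BW25113 carrying low-copy luxCDABE promoter reporters in wild-type or single-gene deletion backgrounds. Growth in 40 µl LB Lennox in 384-well plates at 37°C was followed by OD600 and luminescence readings every 30 min for 12 h, integrated over 0–8 h for wild type and 1–9 h for deletion strains, with wells below 10% of the median growth value excluded. Scores are Z-transformed residuals of growth-normalised luminescence fitted against a control.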
# [2] = system: E. coli BW25113 ompFp lux reporter
# Method in brief: as §1
# [3] = system: E. coli BW25113 robp lux reporter
# Method in brief: as §1
# [4] = system: E. coli BW25113 soxSp lux reporter
# Method in brief: as §1
# [5] = system: E. coli BW25113 tolCp lux reporter
# Method in brief: as §1
# [6] = 18 µg/ml, genetic background: wild type
# [7] = 18 µg/ml, genetic background: ΔmarA
# [8] = 18 µg/ml, genetic background: Δrob
# [9] = 18 µg/ml, genetic background: ΔsoxS
# [10] = 36.1 µg/ml, genetic background: wild type
# [11] = 36.1 µg/ml, genetic background: ΔmarA
# [12] = 36.1 µg/ml, genetic background: Δrob
# [13] = 36.1 µg/ml, genetic background: ΔsoxS
# [14] = 72.1 µg/ml, genetic background: wild type
# [15] = 72.1 µg/ml, genetic background: ΔmarA
# [16] = 72.1 µg/ml, genetic background: Δrob
# [17] = 72.1 µg/ml, genetic background: ΔsoxS
# [18] = 144.2 µg/ml, genetic background: wild type
# [19] = 144.2 µg/ml, genetic background: ΔmarA
# [20] = 144.2 µg/ml, genetic background: Δrob
# [21] = 144.2 µg/ml, genetic background: ΔsoxS
smiles,measurement,setting,value
C[C@]12CC[C@H]3[C@@H](CCC4=CC(=O)CC[C@@]43C)[C@@H]1CC[C@@H]2O [Testosterone],promoter activity interaction Z-score,[1]; [6],-0.445 ± 0.074
same,promoter activity interaction Z-score,[1]; [7],-0.76 ± 0.16
same,promoter activity interaction Z-score,[1]; [8],-0.613 ± 0.11
same,promoter activity interaction Z-score,[1]; [9],-0.272 ± 0.23
same,promoter activity interaction Z-score,[1]; [10],-0.494 ± 0.042
same,promoter activity interaction Z-score,[1]; [11],-1.03 ± 1.1
same,promoter activity interaction Z-score,[1]; [12],-0.524 ± 0.2
same,promoter activity interaction Z-score,[1]; [13],-0.556 ± 0.063
same,promoter activity interaction Z-score,[1]; [14],-0.447 ± 0.14
same,promoter activity interaction Z-score,[1]; [15],0.264 ± 0.87
same,promoter activity interaction Z-score,[1]; [16],-0.624 ± 0.12
same,promoter activity interaction Z-score,[1]; [17],-0.489 ± 0.08
same,promoter activity interaction Z-score,[1]; [18],-0.411 ± 0.019
same,promoter activity interaction Z-score,[1]; [19],-0.669 ± 0.41
same,promoter activity interaction Z-score,[1]; [20],-0.643 ± 0.08
same,promoter activity interaction Z-score,[1]; [21],-0.295 ± 0.29
same,promoter activity interaction Z-score,[2]; [6],-0.491 ± 0.12
same,promoter activity interaction Z-score,[2]; [7],-0.598 ± 0.2
same,promoter activity interaction Z-score,[2]; [8],-0.803 ± 0.57
same,promoter activity interaction Z-score,[2]; [9],0.195 ± 0.35
same,promoter activity interaction Z-score,[2]; [10],-0.432 ± 0.41
same,promoter activity interaction Z-score,[2]; [11],-1.1 ± 0.061
same,promoter activity interaction Z-score,[2]; [12],-0.418 ± 0.62
same,promoter activity interaction Z-score,[2]; [13],-0.713 ± 0.022
same,promoter activity interaction Z-score,[2]; [14],-0.907 ± 0.16
same,promoter activity interaction Z-score,[2]; [15],-0.501 ± 0.28
same,promoter activity interaction Z-score,[2]; [16],-0.424 ± 0.42
same,promoter activity interaction Z-score,[2]; [17],-0.715 ± 0.045
same,promoter activity interaction Z-score,[2]; [18],-0.6982 ± 0.0041
same,promoter activity interaction Z-score,[2]; [19],-0.969 ± 0.097
same,promoter activity interaction Z-score,[2]; [20],-0.395 ± 0.47
same,promoter activity interaction Z-score,[2]; [21],-0.339 ± 0.32
same,promoter activity interaction Z-score,[3]; [6],-0.462 ± 0.23
same,promoter activity interaction Z-score,[3]; [7],-1.03 ± 1.1
same,promoter activity interaction Z-score,[3]; [8],-1.05 ± 0.49
same,promoter activity interaction Z-score,[3]; [9],-0.195 ± 0.39
same,promoter activity interaction Z-score,[3]; [10],-0.445 ± 0.22
same,promoter activity interaction Z-score,[3]; [11],-1.14 ± 0.019
same,promoter activity interaction Z-score,[3]; [12],-0.289 ± 0.96
same,promoter activity interaction Z-score,[3]; [13],-0.498 ± 0.64
same,promoter activity interaction Z-score,[3]; [14],-0.398 ± 0.53
same,promoter activity interaction Z-score,[3]; [15],0.148 ± 0.41
same,promoter activity interaction Z-score,[3]; [16],-0.438 ± 1
same,promoter activity interaction Z-score,[3]; [17],-0.274 ± 0.099
same,promoter activity interaction Z-score,[3]; [18],-0.102 ± 0.59
same,promoter activity interaction Z-score,[3]; [19],-0.151 ± 0.4
same,promoter activity interaction Z-score,[3]; [20],-0.428 ± 0.35
same,promoter activity interaction Z-score,[3]; [21],0.0605 ± 0.79
same,promoter activity interaction Z-score,[4]; [6],-0.254 ± 0.24
same,promoter activity interaction Z-score,[4]; [7],-0.0384 ± 0.16
same,promoter activity interaction Z-score,[4]; [8],-0.165 ± 0.23
same,promoter activity interaction Z-score,[4]; [9],-0.0975 ± 0.27
same,promoter activity interaction Z-score,[4]; [10],-0.534 ± 0.01
same,promoter activity interaction Z-score,[4]; [11],-0.3 ± 0.046
same,promoter activity interaction Z-score,[4]; [12],-0.108 ± 0.14
same,promoter activity interaction Z-score,[4]; [13],-0.463 ± 0.35
same,promoter activity interaction Z-score,[4]; [14],-0.459 ± 0.01
same,promoter activity interaction Z-score,[4]; [15],-0.148 ± 0.037
same,promoter activity interaction Z-score,[4]; [16],-0.0584 ± 0.12
same,promoter activity interaction Z-score,[4]; [17],-0.399 ± 0.15
same,promoter activity interaction Z-score,[4]; [18],-0.398 ± 0.075
same,promoter activity interaction Z-score,[4]; [19],-0.389 ± 0.044
same,promoter activity interaction Z-score,[4]; [20],-0.368 ± 0.021
same,promoter activity interaction Z-score,[4]; [21],-0.448 ± 0.076
same,promoter activity interaction Z-score,[5]; [6],0.0813 ± 0.76
same,promoter activity interaction Z-score,[5]; [7],0.0835 ± 0.37
same,promoter activity interaction Z-score,[5]; [8],-0.682 ± 0.73
same,promoter activity interaction Z-score,[5]; [9],0.781 ± 0.5
same,promoter activity interaction Z-score,[5]; [10],0.191 ± 0.092
same,promoter activity interaction Z-score,[5]; [11],-1.71 ± 0.36
same,promoter activity interaction Z-score,[5]; [12],0.34 ± 0.48
same,promoter activity interaction Z-score,[5]; [13],-0.587 ± 0.0086
same,promoter activity interaction Z-score,[5]; [14],0.0036 ± 0.71
same,promoter activity interaction Z-score,[5]; [15],-0.0511 ± 0.6
same,promoter activity interaction Z-score,[5]; [16],0.112 ± 0.27
same,promoter activity interaction Z-score,[5]; [17],0.394 ± 0.17
same,promoter activity interaction Z-score,[5]; [18],0.135 ± 0.34
same,promoter activity interaction Z-score,[5]; [19],-0.734 ± 0.57
same,promoter activity interaction Z-score,[5]; [20],0.644 ± 0.24
same,promoter activity interaction Z-score,[5]; [21],0.344 ± 0.27

# — the supplement of paper PMC12282887
